Reference: PubChem BioAssay (Tox21)
Records with an inconclusive call do not appear. Active and inactive are the calls of the source. The call rests on the fitted dose curve; in most records, active means well fitted inhibition curve with a large enough effect in the repeat runs; inconclusive means weak or mixed curves, or effect the other way; inactive means no such curve, though single readings can be large or run the other way.

The compounds below were run against Nuclear receptor subfamily 1 group I member 3 (Homo sapiens) (UniProt Q14994) (assay: qHTS assay to identify small molecule antagonists of the constitutive androstane receptor (CAR) signaling pathway (AID 1224838;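 further: HepG2 cells stably expressing hCAR with CYP2B6 luciferase reporter stimulated by CITCO; nearly all actives have a fitted effect of over 40% in size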)). Details: HepG2-CYP2B6-hCAR luciferase, CITCO-stimulated, 24 h; series mostly up to 92.4 µM; activity, negative = inhibition: at the top concentration.
Chain of Nuclear receptor subfamily 1 group I member 3 (Homo sapiens) (Q14994 whole entry, looked up): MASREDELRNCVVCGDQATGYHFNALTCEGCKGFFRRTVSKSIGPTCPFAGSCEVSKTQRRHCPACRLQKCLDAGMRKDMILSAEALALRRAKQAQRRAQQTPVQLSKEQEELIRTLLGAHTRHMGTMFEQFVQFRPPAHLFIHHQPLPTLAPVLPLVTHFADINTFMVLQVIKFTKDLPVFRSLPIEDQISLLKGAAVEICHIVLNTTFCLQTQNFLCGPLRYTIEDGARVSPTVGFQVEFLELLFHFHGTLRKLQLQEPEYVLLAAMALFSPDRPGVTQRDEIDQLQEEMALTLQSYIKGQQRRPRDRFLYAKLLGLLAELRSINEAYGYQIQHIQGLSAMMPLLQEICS
Excerpt: U.S. Tox21 Program National Center for Advancing Translational Sciences [NCATS] NIH Chemical Genomics Center [NCGC] U.S. Environmental Protection Agency [EPA] National Institutes of Environmental Health Sciences [NIEHS] National Toxicology Program [NTP] U.S. Food and Drug Administration [FDA] Tox21 Assay Overview: The constitutive androstane receptor (CAR) is a nuclear receptor which regulates multiple drug metabolizing enzymes (DMEs) and transporters. Activating CAR will generally increase the transcription and subsequent translation of CYP2B6 and CYP3A4. These two DMEs represent about 50% of the drug metabolizing potential in the body. When CAR is deactivated, the metabolizing potential in the body will decrease, subsequently increasing the toxicity in the body or lowering the therapeutic potential of a pro-drug. Recently, there have also been studies performed indicating CARs role in energy metabolism and cancer therapy. Therefore, inhibiting CARs activity could have a potential effect on diabetes and cancer. Identifying environmental toxins and compounds which modulate CAR, through the use of the Tox21 10K compound collection, will be an important step in determining the toxicity and potential therapeutic effects these factors will have on the human body.
Tox21 Assay Protocol Summary: A double-stable (hCAR and CYP2B6-2.2kb) transfected cell line, derived from human hepatoma (HepG2) cells, was utilized for the duration of the quantitative high-throughput screens. The HepG2-CYP2B6-hCAR cells suspended in DMEM culture medium supplemented with 10% FBS, 5 ug/mL blasticidin, 0.5 mg/mL geneticin, 100 U/mL penicillin and 100 ug/mL streptomycin were dispensed at 2500 cells/4 uL/well in 1536-well white solid bottom plates using a Multidrop Combi. After the assay plates were incubated at 37 C/5% CO2 for 4 hrs, 23 nL of compounds at 15 concentrations (from 5-48 columns) or positive control (from 1 to 4 columns) were transferred to the assay plates using a Pintool station. One uL of CITCO, was added using a Flying Reagent Dispenser to generate a final concentration of 50 nM CITCO inside each well. After a 24 hr incubation period at 37 C/5% CO2, four uL of ONE-Glo reagent was added into the assay plates using a Flying Reagent Dispenser. After a 30 min incubation period at room temperature, the luminescence intensity in the assay plates was measured using a ViewLux plate reader.
On the % scale 0 is the no-effect control and ±100 the full control effect.

Compound	activity, negative = inhibition
COc1cc(/C=C/C(N)=O)cc(OC)c1OC	17.4% [at 42.5 µM] (inactive)
CCCc1ccc(O)cc1	5.31% (inactive)
CCOc1ccccc1OCC1CNCCO1 (stereo not given)	47.6% [at 42.5 µM] (inactive)
CCO[Si](CC)(OCC)OCC	2.12% (inactive)
CC12CCC(C1)C(C)(C)C2O (stereo not given)	-11.8% (inactive)
CCN1CCCC1CN (stereo not given)	5.86% [at 42.5 µM] (inactive)
CC(=O)c1cc(C)oc1C	-9.31% (inactive)
CC(C)=CCC/C(C)=C/COC=O	-8.9% (inactive)
Cc1c(Cl)cccc1Cl	-4.48% (inactive)
CCCCCCCCCCCCCCC(=O)NC(CO)CCCCCCCCCCCCCC (stereo not given)	0.506% (inactive)
COc1ccc(CCO)cc1	-3.66% (inactive)
CC(=O)CC(=O)OC(C)(C)C	-1.75% (inactive)
CCCCC1CCC(O)CC1 (stereo not given)	-8.28% (inactive)
CCCCCC(C)O (stereo not given)	-8.39% (inactive)
C/C=C(\C)C(C)=O	-9.7% (inactive)
Cc1ccc(C(C)NC(=O)[C@@H](NC(=O)OC(C)C)C(C)C)cc1 (stereo not given in full)	2.63% (inactive)
ONc1ccccc1	121% (inactive)
CCC(=O)c1c(O)cc(O)cc1O	62.1% [at 42.5 µM] (inactive)
O=NN(CCCl)C(=O)NC1CCCCC1	18.5% [at 42.5 µM] (inactive)
CC1=C(O)C(=O)C(C)O1 (stereo not given)	-5.14% (inactive)

Compound	activity, negative = inhibition
CCOC(=O)CC1(C)OCC(C)O1 (stereo not given)	-6.09% (inactive)
O=C1OCCO1	-10.8% (inactive)
CCc1occc(=O)c1O	-6.82% (inactive)
CC(C)CCOC(=O)c1ccccc1	-3.35% (inactive)
CO[C@@]1(NC(=O)Cc2cccs2)C(=O)N2C(C(=O)O)=C(COC(N)=O)CS[C@@H]21	5.73% [at 42.5 µM] (inactive)
C=CCSSCCC	-18.1% (inactive)
O=S(=O)(O)c1ccc2c(N=Nc3ccc(S(=O)(=O)O)c4ccccc34)c(O)c(S(=O)(=O)O)cc2c1	-7.08% [at 8.39 µM] (inactive)
CCCCSCCCC	-9.69% (inactive)
O/N=C/C=N/O	1.34% (inactive)
CC(=O)CC(=O)Nc1ccc(C)cc1C	-16% (inactive)
O=C(Cl)c1ccccc1[N+](=O)[O-]	-7.61% (inactive)
CCOC(CN1CCN(CC(C)C(=O)c2ccccc2)CC1)c1ccccc1 (stereo not given)	-25.3% [at 19 µM] (inactive)
CCCCCCCCCOC(=O)CCCCC(=O)OCCCCCCC	14.4% (inactive)
O=C=NCC1CCCC(CN=C=O)C1 (stereo not given)	-5.54% (inactive)
O=C(NCN1CCOCC1)c1cnccn1	-0.481% [at 42.5 µM] (inactive)
Cc1ccccc1C(N)=O	-6.39% (inactive)
Cc1c(C(=O)c2c[nH]n(C)c2=O)ccc(S(C)(=O)=O)c1C1=NOCC1	-7.92% [at 42.5 µM] (inactive)
CC1=C(C(=O)O)N2C(=O)[C@@H](NC(=O)[C@H](N)c3ccccc3)[C@H]2SC1	18.3% [at 42.5 µM] (inactive)
NCC1(Cc2noc(=O)[nH]2)CCCCC1	21.5% (inactive)
CC1(C)O[C@H]2CC(=O)OC[C@]23[C@H]2CC[C@@]4(C)[C@H](c5ccoc5)OC(=O)[C@H]5O[C@]54[C@]2(C)C(=O)C[C@@H]13	-10.1% [at 42.5 µM] (inactive)
